{"source": "paper PMC4336329", "about": "(PLoS ONE, 2015)", "note": "Hit rate of the full screen: of about 310,000 compounds, about 14,000 (4.5%) showed an effect of 50% or more. The effect is printed as a negative number. This is one part of a sample in which strong results are shown more often than they occur.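 Note: peak tail current of the secondary pulse compared with the same well before compound.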", "data": [{"molecular_target": "human ether-à-go-go-related gene (hERG) potassium channel (human, UniProt Q12809)", "sequence (Q12809 whole entry, looked up)": "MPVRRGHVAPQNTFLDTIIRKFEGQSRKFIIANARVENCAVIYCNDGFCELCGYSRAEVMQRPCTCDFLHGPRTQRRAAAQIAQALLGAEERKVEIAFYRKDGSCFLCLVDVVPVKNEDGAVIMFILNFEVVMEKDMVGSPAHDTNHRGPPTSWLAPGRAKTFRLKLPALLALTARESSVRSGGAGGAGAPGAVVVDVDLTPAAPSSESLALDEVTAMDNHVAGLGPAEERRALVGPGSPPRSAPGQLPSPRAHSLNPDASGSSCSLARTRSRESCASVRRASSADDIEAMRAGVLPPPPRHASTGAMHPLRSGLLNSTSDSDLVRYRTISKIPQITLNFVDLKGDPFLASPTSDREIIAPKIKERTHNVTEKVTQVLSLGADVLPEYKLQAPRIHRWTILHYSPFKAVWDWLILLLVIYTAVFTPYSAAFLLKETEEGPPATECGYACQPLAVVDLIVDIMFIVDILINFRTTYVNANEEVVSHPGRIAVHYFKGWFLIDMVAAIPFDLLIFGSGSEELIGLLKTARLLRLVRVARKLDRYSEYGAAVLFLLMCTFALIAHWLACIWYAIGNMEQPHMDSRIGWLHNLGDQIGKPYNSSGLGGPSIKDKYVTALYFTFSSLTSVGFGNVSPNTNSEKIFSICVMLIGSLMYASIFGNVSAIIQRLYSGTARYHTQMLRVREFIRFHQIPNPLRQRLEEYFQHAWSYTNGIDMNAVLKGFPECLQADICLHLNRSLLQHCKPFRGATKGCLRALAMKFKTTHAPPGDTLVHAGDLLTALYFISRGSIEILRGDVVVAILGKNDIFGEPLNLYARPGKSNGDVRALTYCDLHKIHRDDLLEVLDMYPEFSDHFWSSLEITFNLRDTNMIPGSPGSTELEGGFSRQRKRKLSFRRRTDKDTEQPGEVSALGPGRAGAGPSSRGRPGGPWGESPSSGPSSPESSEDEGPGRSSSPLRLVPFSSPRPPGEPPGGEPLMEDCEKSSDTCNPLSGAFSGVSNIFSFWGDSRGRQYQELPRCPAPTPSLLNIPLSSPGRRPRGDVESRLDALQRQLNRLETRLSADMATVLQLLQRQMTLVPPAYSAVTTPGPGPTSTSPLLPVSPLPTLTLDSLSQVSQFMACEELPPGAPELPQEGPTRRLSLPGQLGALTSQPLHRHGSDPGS", "test": "primary screen, population patch clamp on CHO cells stably expressing hERG; higher = less effect of the substance", "units": {"hERG current change (%, negative = inhibition) at 10uM": "%"}, "values": [{"smiles": "CC1(C)CC(=O)C2=C(C1)Nc1ccccc1N=C2.Cl", "hERG current change (%, negative = inhibition) at 10uM": -8.52}, {"smiles": "Cc1ccc(SCCC(=O)NCc2ccco2)cc1", "hERG current change (%, negative = inhibition) at 10uM": -3.96}, {"smiles": "CCOP(=O)(OCC)C(NS(=O)(=O)c1ccccc1)C(Cl)(Cl)Cl", "note": "(centres unmarked)", "hERG current change (%, negative = inhibition) at 10uM": 11.9}, {"smiles": "COc1ccc(OCC(=O)NNC(=S)NC(=O)c2ccc([N+](=O)[O-])cc2)cc1", "hERG current change (%, negative = inhibition) at 10uM": 15.6}, {"smiles": "CN1CCN(C(=O)/C(=C/c2ccc([N+](=O)[O-])cc2)NC(=O)c2ccccc2)CC1", "hERG current change (%, negative = inhibition) at 10uM": -81.5}, {"smiles": "CCOc1ccc(/C=N/NC(=O)c2ccc(O)cc2)cc1CN1CC2CC(C1)c1cccc(=O)n1C2", "note": "(centres unmarked)", "hERG current change (%, negative = inhibition) at 10uM": 4.7}, {"smiles": "COc1cccc(CNCC(O)(c2ccc(Cl)cc2)c2ccc(Cl)cc2)c1", "hERG current change (%, negative = inhibition) at 10uM": -12.2}, {"smiles": "CCC(=O)N1CCN(c2nc(-c3ccc(Cl)cc3)cs2)CC1", "hERG current change (%, negative = inhibition) at 10uM": -25}, {"smiles": "COC(=O)Cc1ccc(NC(=S)NCc2ccccc2Cl)cc1", "hERG current change (%, negative = inhibition) at 10uM": -6.56}, {"smiles": "Nc1nc(Cn2nnc(-c3ccccc3F)n2)nc(N2CCOCC2)n1", "hERG current change (%, negative = inhibition) at 10uM": -73.4}, {"smiles": "CC1CCN(C(=O)C2CCN(S(=O)(=O)c3ccc(-n4cnnn4)cc3)CC2)CC1", "hERG current change (%, negative = inhibition) at 10uM": -13.7}, {"smiles": "CC(C)CCNc1nc(N2CCCC2)c2c(c1C#N)CCN(C)C2", "hERG current change (%, negative = inhibition) at 10uM": -58.5}, {"smiles": "Cc1cc(C(=O)N/N=C/c2ccc(-c3cccc(Cl)c3)o2)n[nH]1", "hERG current change (%, negative = inhibition) at 10uM": 11.3}, {"smiles": "CC1CCN(C(=O)C(C)OC(=O)CSc2ccc([N+](=O)[O-])cc2)CC1", "note": "(centres unmarked)", "hERG current change (%, negative = inhibition) at 10uM": -50.1}, {"smiles": "Cc1nc2ccccc2c(N)c1C(=O)/C=C/c1ccccc1", "hERG current change (%, negative = inhibition) at 10uM": -79.7}, {"smiles": "O=C(NCc1cccs1)C1CCN(S(=O)(=O)c2ccccc2F)CC1", "hERG current change (%, negative = inhibition) at 10uM": 10.4}, {"smiles": "O=C(Nc1ccc(Cl)c(S(=O)(=O)N2CCOCC2)c1)c1cn2ccccc2n1", "hERG current change (%, negative = inhibition) at 10uM": 11.9}, {"smiles": "CS(=O)(=O)Nc1ccc(C(=O)NCc2ccccn2)cc1", "hERG current change (%, negative = inhibition) at 10uM": 0.863}, {"smiles": "CCOC(=O)c1[nH]ncc1CN1CCCC(C(=O)c2ccc(C(C)(C)C)cc2)C1", "note": "(centres unmarked)", "hERG current change (%, negative = inhibition) at 10uM": -17.6}, {"smiles": "CCc1noc(C)c1C(=O)NNC(=O)c1nn(C)c(=O)c2ccccc12", "hERG current change (%, negative = inhibition) at 10uM": -50.2}, {"smiles": "COC(=O)C(C)Oc1ccc2c(c1)O/C(=C\\c1cccc(Br)c1)C2=O", "note": "(centres unmarked)", "hERG current change (%, negative = inhibition) at 10uM": -46.9}, {"smiles": "Cc1ccccc1CNC(=O)c1cc2ccccc2o1", "hERG current change (%, negative = inhibition) at 10uM": 3.09}, {"smiles": "NC1=NC(=O)/C(=C\\c2ccc(-c3ccc(Cl)cc3)o2)S1", "hERG current change (%, negative = inhibition) at 10uM": 9.15}, {"smiles": "Cc1cc(NC(=O)c2cc([N+](=O)[O-])ccc2Cl)no1", "hERG current change (%, negative = inhibition) at 10uM": 8.65}, {"smiles": "O=C(Nc1cccc(Cl)c1)N(CCN1CCOCC1)Cc1ccccc1F", "hERG current change (%, negative = inhibition) at 10uM": -49.6}, {"smiles": "O=C(CCCc1nc2ccccc2s1)N1CCN(c2ccccc2F)CC1", "hERG current change (%, negative = inhibition) at 10uM": -31.3}, {"smiles": "CC(=O)Nc1ccc(S(=O)(=O)Nc2nc3ccccc3nc2Nc2ccccc2)cc1", "hERG current change (%, negative = inhibition) at 10uM": 10.3}, {"smiles": "COc1cccc(C2CC(c3cccc(OC)c3)n3nc(N)nc3N2)c1", "note": "(centres unmarked)", "hERG current change (%, negative = inhibition) at 10uM": -4.11}, {"smiles": "COCCN(CCOC)S(=O)(=O)c1ccc(NC(=O)c2cnccn2)cc1", "hERG current change (%, negative = inhibition) at 10uM": 13.1}, {"smiles": "Cc1ccccc1NC(=O)Cn1nc(-c2ccc(Cl)s2)ccc1=O", "hERG current change (%, negative = inhibition) at 10uM": 13.6}, {"smiles": "CCn1cc(C(=O)NCC(C)C)c(=O)c2cc(F)c(N3CCN(C(=O)c4ccco4)CC3)cc21", "hERG current change (%, negative = inhibition) at 10uM": -59.9}, {"smiles": "COC(=O)c1cc2c(N)c(C(=O)c3ccccc3)sc2nc1C(OC)OC", "hERG current change (%, negative = inhibition) at 10uM": 0.631}, {"smiles": "N=c1c(S(=O)(=O)c2ccccc2)cc2c(=O)n3ccccc3nc2n1CCCN1CCOCC1", "hERG current change (%, negative = inhibition) at 10uM": -65.9}, {"smiles": "Cc1ccc(C(C#N)c2ccc3c(C(F)(F)F)cc(C(F)(F)F)nc3n2)cc1", "note": "(centres unmarked)", "hERG current change (%, negative = inhibition) at 10uM": 11.1}, {"smiles": "Cc1cnc(C(=O)NCCc2ccc(Cl)cc2)cn1", "hERG current change (%, negative = inhibition) at 10uM": -15.8}]}]}
